# Measurements as given in ChEMBL document CHEMBL3988442, “University of Dundee, Small-Polar-MMV Screening Library” (2021).
# Hit rate of the full screen: of about 48,000 compounds, about 13,000 (27%) showed an effect of 50% or more. This is one part of the list.
# Tested on: Wolbachia pipientis
# Experiment: Anti-Wolbachia Cell-Based Screen
# Type: functional
# Set-up: scale not given: in the data most compounds retested in dose-response had high values
# Settings: 5 µM
row,SMILES,Percent Effect
1,CNS(=O)(=O)c1cccc(CNC(=O)c2c(C)nn(C)c2C)c1,-2.541%
2,CC(C)c1nc(S(=O)(=O)N2CCSc3ccccc32)c[nH]1,-4.998%
3,COCCCC1(C(=O)O)CCCN(Cc2ccccc2C)C1 (centres undefined),-5.241%
4,O=C(NN1CCCc2ccccc21)c1c[nH]c(=O)[nH]1,-8.796%
5,O=C(Cn1cc(NC(=O)c2ccc(F)cc2F)cn1)NC1CCCC1,5.692%
6,Cc1ccc(C(=O)N2CCO[C@H]3[C@H](OCc4ccccn4)CC[C@@H]32)o1.O=C(O)C(F)(F)F,-0.009897%
7,Cc1ccc(C)c(OC2CCN(C(=O)CNc3ccccc3Cl)CC2)c1,209.6%
8,Cc1cccc2c1nc(CCO)n2-c1ccc(NS(C)(=O)=O)nc1,-11.32%
9,CCOc1ccc(C(=O)NC2CC2)cc1C,-6.669%
10,CNc1ncc(CN(C)c2nc(C)c3ccc(S(C)(=O)=O)cc3n2)cn1,9.72%
11,Cc1ccc(C)c(OC2CCN(C(=O)NCC(=O)N3CCCC3)CC2)c1,99.13%
12,Cc1cc(NCC(=O)N(C)C(C)c2cccs2)c(C(N)=O)cc1F (centres undefined),-3.325%
13,NC(=O)C1(c2cnccn2)CCCN1Cc1ccc(Cl)c(F)c1 (centres undefined),137%
14,CC(=O)N1N=C(c2ccco2)OC1C(=O)NCC(C)C (centres undefined),108.9%
15,Cn1cnc2c1CCN(CCOc1ccc3c(c1)CCC(=O)N3)C2,-6.768%
16,O=C1CO[C@H]2CN(S(=O)(=O)c3ccccc3)C[C@H]2N1Cc1ccccc1,-0.9845%
17,Cc1ccc(OC[C@@H]2CNC[C@H](C(=O)NCC3CCCO3)C2)cn1 (some centres undefined),2.624%
18,CC(=O)NCC(=O)NC1CCc2c(ccc(=O)n2CC2CC2)C1 (centres undefined),-21.87%
19,CS(=O)(=O)N1CCCC(Cc2cncc(-c3ccccc3C(=O)O)n2)C1 (centres undefined),106.5%
20,O=C(CCOc1ccccc1F)N1CCOCC1,105.4%
21,CN(C)Cc1ccnc(C2CN(CCc3ccccc3)CCO2)n1 (centres undefined),102.6%
22,CN(C)C(=O)CS(=O)(=O)Cc1cc(Cl)c2c(c1)OCCCO2,-2.577%
23,Cc1cc(CN2CCCC(Cn3cncn3)C2)on1 (centres undefined),123.2%

row,SMILES,Percent Effect
1,CN(CC1(O)CCCC1)C(=O)c1cccc(Nc2cnccn2)c1,136.4%
2,O=C1NCCCC[C@@H]1Nc1ccc(-c2nc(C3CC3)no2)cn1,-3.27%
3,COc1cc(NC(=O)c2cccc(N(C)C)c2)cc(OC)c1,6.421%
4,CC(C)Nc1cc(N2CCCC3(CN(C)C(=O)O3)C2)ncn1 (centres undefined),-4.728%
5,CN(C)c1nc2c(c(N3CCC(O)CC3)n1)CN(CC1CCNC1)CC2 (centres undefined),-8.406%
6,CN(C)c1ncncc1NC(=O)Cc1c[nH]c2ccc(F)cc12,-1.659%
7,O=C(NCC1CCCO1)C1CCN(Cc2nc(C3CC3)no2)CC1 (centres undefined),8.427%
8,CC(C)(N)C(=O)N1CCCC1c1cncc(Oc2ccccc2)n1 (centres undefined),115.4%
9,Cc1cc(C(=O)NCCN2CCCC(C)C2)nn1C(C)(C)C (centres undefined),95.43%
10,c1ccc(-c2ncc(CN3CCCCC3CCn3cccn3)cn2)nc1 (centres undefined),-35.25%
11,CC(C)c1n[nH]c(C(=O)NC(C)c2ccncc2)c1Br (centres undefined),112.2%
12,CCC(C)(C)NC(=O)c1scnc1Cl,6.107%
13,CCNc1cc2c(nn1)CCN(C(=O)C1COc3ccccc3O1)C2 (centres undefined),-8.562%
14,Clc1cccc2c1CCN(Cc1nc(CC3CC3)no1)C2,-15.7%
15,CC(C)c1noc(CCC(=O)NC(C)c2nnc3n2CCCCC3)n1 (centres undefined),-3.569%
16,COCc1cccc(NC(C)C(=O)N(C)Cc2ccccc2)c1 (centres undefined),-9.622%
17,CN(C)CC1(O)CCN(C(=O)c2cnc(CN3CCCC3)s2)C1 (centres undefined),-12.27%
18,COC(=O)[C@@H]1Cc2ncn(C)c2CN1S(=O)(=O)c1ccc(C)cc1,-10.72%
19,Cn1cccc1C(=O)N1CCc2ncc(Cn3cccn3)n2CC1,-10.36%
20,c1cc(CCN2CCCC2CN2CCCC2)ccn1 (centres undefined),17.12%
21,CN(C)[C@H]1CCN(c2nc(C(C)(C)C)nc3c2cnn3C)C1,-2.508%
22,CS(=O)(=O)CCCOc1cccc(-n2ccnc2)c1,0.659%
23,Cn1nc(Cn2ccnc2)c2c1CN(c1ncccn1)C2.O=C(O)C(F)(F)F,-4.507%

row,SMILES,Percent Effect
1,CCN(CC(=O)Nc1c(C)n[nH]c1C)CC(O)c1ccc(C)cc1 (centres undefined),-7.699%
2,O=C(O)C(F)(F)F.O=C([C@H]1COC[C@H]2CN(CC3CCCC3)C[C@H]21)N1CCOCC1,-19.66%
3,NC(=O)c1csc(C(=O)N2CCCC(n3ccnc3)C2)c1 (centres undefined),4.502%
4,Cc1ccc(CN2CCC3(CC2)COCCN3S(C)(=O)=O)o1.O=C(O)C(F)(F)F,105%
5,O=C1NC(c2ccccc2)=N[C@@]12CC[C@@H]1CN(CC3CCOCC3)C[C@@H]12,10.45%
6,CCN(Cc1cccc(F)c1)S(=O)(=O)N1CCOCC1,-36.14%
7,c1ccc(-c2nc(CCNCc3ccncc3)co2)cc1,91.06%
8,CN(C)C(=O)C(C)(C)c1ccc2c(c1)OCCO2,-10.01%
9,CC(C)n1ccnc1CN1CCCN(C(=O)c2nccnc2N)CC1,3.581%
10,CNS(=O)(=O)Cc1ccc(CNc2ccc(C#N)cn2)cc1,0.03552%
11,O=C(NCCCO)Nc1cnc2cc(Cl)ccc2c1O,96.93%
12,CCOC(=O)CCNC(=O)N1CCCC(CNC(=O)c2cccs2)C1 (centres undefined),-0.8406%
13,CCC1CN(c2cnn(C)c(=O)c2Br)CCO1 (centres undefined),20.16%
14,CC1CCN(CC2CCCN(C(=O)Nc3ccccn3)C2)CC1 (centres undefined),-7.919%
15,CN(C)C[C@H]1C[C@@H](CO)CN(C(=O)CCc2nc(Cl)n[nH]2)C1,-2.145%
16,CC(C)C(=O)N1CCN(C(=O)c2cc(C(C)C)on2)[C@H]2CS(=O)(=O)C[C@H]21,-2.919%
17,C[C@@H]1CN(Cc2ccc(C(F)(F)F)cc2F)CC[C@]1(C)O,-2.035%
18,CCOCC1CN(Cc2cc(C)on2)Cc2cn(C)nc21 (centres undefined),-1.224%
19,COCCC1(C(=O)O)CCCN(Cc2cc3c(cc2C)OCO3)C1 (centres undefined),0.3642%
20,O=C(CCc1cccc(Cl)c1)NS(=O)(=O)Cc1ccon1,-7.174%
21,CC1c2ncc(CN3CCN(C)CC3)n2CCN1Cc1ccccn1.O=C(O)C(F)(F)F.O=C(O)C(F)(F)F.O=C(O)C(F)(F)F.O=C(O)C(F)(F)F (centres undefined),110.4%
22,Cc1nc(NCc2noc(C3CCCO3)n2)c2ccsc2n1 (centres undefined),190.8%
23,CC(C)N(C)S(=O)(=O)N(C)Cc1ccc2c(c1)OCO2,-1.448%
